# About 83,000 compounds went through this panel and 20% of them were active in at least one assay; those are over-represented in the sample as a whole.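 Method: cells in 96-well plates; compound added at one concentration; 48 h incubation; percent growth measured; values under 10 scored active.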 Calls of active or inactive are those of the source.
# Tested on: NCI-H460 lung
# Assay: NCI-60 one-dose screen, 48 h (100 = growth as untreated, 0 = no growth, -100 = all killed)
# Conditions: 10 µM unless noted
# Method: Growth inhibition of the NCI-H460 human Non-Small Cell Lung tumor cell line is measured as a screen for anti-cancer activity. Cells are grown in 96 well plates and exposed to the test compound for 48 hours. Compounds are tested at a single concentration, which is 10^-5 M for most compounds. The reported endpoint is percent growth (GI% or GIPRCNT), where numbers from 0 - 100% represent growth inhibition, and numbers from -100% - 0 represent cell death. For example, a value of 40 represents 60% growth inhibition. A value of 0 means no net growth occurred over the course of the experiment. A value of -40 indicates 40% of cells at the beginning of the experiment died by the end of the experiment. A value of -100 means all cells are dead at the end of the experiment.
# NCI-60 Human Tumor Cell Lines Screen was performed using the standard one-dose NCI protocol, which is described in more detail at https://dtp.cancer.gov/discovery_development/nci-60/default.htm.
# Compounds with GIPRCNT values below 10 were considered active. Activity score was based on GIPRCNT using the following formula: […]
# Score is 0 for GIPRCNT values of 100 or above, 50 for GIPRCNT values of 0, and 100 for GIPRCNT values of -100.
row,Compound,growth
1,OCCCc1n(Cc2ccc3ccccc3c2)c2ccccc2[n+]1Cc1ccc2ccccc2c1,18.4% (inactive)
2,C=C1CC[C@@H]2[C@](C)(COC(C)=O)[C@H](OC(C)=O)CC[C@@]2(C)[C@@H]1CC(NCc1ccccc1)C1=CCOC1=O (stereo not given in full),48.4% (inactive)
3,Nc1ccc2c(c1)Cc1cc(Cl)c(Cl)cc1-2,52.6% (inactive)
4,c1ccc2c(-c3nc4ccccc4[nH]3)cccc2c1,15.5% (inactive)
5,CCN1CC2=C(Nc3nc(SC)[nH]c(=O)c3C2c2cc(OC)c(OC)c(OC)c2)/C(=C/c2cc(OC)c(OC)c(OC)c2)C1 (stereo not given),106% (inactive)
6,OCc1n(Cc2ccc3ccccc3c2)cc[n+]1Cc1ccc2ccccc2c1,53.1% (inactive)
7,Cn1ccnc1C(=O)/C=C/c1ccc(C(=O)Nc2nc3ccccc3[nH]2)cc1,10.9% (inactive)
8,CCCCCCCCCCN1CCC(N2CCCCC2)CC1,-37.9% (active)
9,N/C(=N\c1nc2ccccc2s1)NC(=O)Nc1ccccc1Cl,12.7% (inactive)
10,O=C1C=CC(=O)N1c1ccccc1N1C(=O)C=CC1=O,111% (inactive)
11,Cc1ccc(C2=Nc3c(ccc4c(C)c(C)c(=O)oc34)OC2)cc1,102% (inactive)
12,COc1ccc(NC(=O)c2ccc(-c3ccccc3)cc2)c(C(N)=O)c1,100% (inactive)
13,N#Cc1c(NC(=O)c2ccco2)[n+]([O-])c2ccccc2[n+]1[O-],107% (inactive)
14,O=C(N/N=C/c1cccc(O)c1)c1ccc(C(F)(F)F)nc1Nc1cccc(C(F)(F)F)c1,11.5% (inactive)
15,CCNCCCn1c2c(c3ccc(F)cc3c1=O)C(=O)c1cc(OC)cnc1-2,-27.1% (active)
16,COc1ccc2nc(N/N=C(\C)c3ccccn3)cc(C)c2c1,-68% (active)
17,COc1cc(/C(Cl)=C/C=C/C(=O)c2c(C)[n+]([O-])c3ccc(Cl)cc3[n+]2[O-])cc(OC)c1OC,56.6% (inactive)
18,O=C1/C=C/[C@@H](O)[C@@H]2C[C@@H](O)C[C@H]2/C=C/CCC[C@H](CO)O1,45.1% (inactive)
19,CN(C)CCCNc1nn2c(=O)c3ccccc3nc2c2ccccc12,19.9% (inactive)
20,Cc1ccc(-c2cc(-c3ccccc3)n(-c3ccccc3)n2)cc1,104% (inactive)

row,Compound,growth
1,O=C1/C(=C\c2coc3ccccc3c2=O)c2ccccc2N1c1c(Cl)cccc1Cl,19% (inactive)
2,O=C(Nc1ccc(Cl)cc1)Nc1nc2ccc(OC(F)(F)F)cc2o1,81.8% (inactive)
3,Cc1ccc(/C=C(/C#N)n2nnc3ncccc32)cc1,-14% (active)
4,CN1CCN(c2nc3scc(-c4ccccc4)c3c(=O)[nH]2)CC1,108% (inactive)
5,NS(=O)(=O)c1cc2c(cc1Cl)NC=NS2(=O)=O,110% (inactive)
6,COc1ccc(N2CCN(CC(=O)N3CCN(c4nnc(-c5ccccc5)c(-c5ccccc5)n4)CC3)CC2)cc1,42.5% (inactive)
7,CC(C)C[C@H](NC(=O)/C=C/Cn1ccc2ccccc2c1=O)B(O)O,84.6% (inactive)
8,CN1CCN(CCCOc2ccc3ncnc(Nc4ccc(OCc5cccc(F)c5)c(Cl)c4)c3c2)CC1,-68.9% (active)
9,O=c1sc2ncnc3ncn1c32,85.7% (inactive)
10,O[N+]1=CC=CCC1=S.On1ccccc1=S.[Zn],-70.5% (active)
11,CCCCCCCC[Si](OCC)(OCC)OCC,107% (inactive)
12,CC[N+](CCCCCCCCCC[N+](CC)(c1ccccn1)c1ccccn1)(c1ccccn1)c1ccccn1,0.887% (active)
13,CC(C)N(Cc1ccccc1)c1c(Cl)ssc1=O,109% (inactive)
14,Cc1cc(Br)c(C)cc1Br,114% (inactive)
15,O=C(Nc1ccccc1)c1cc(-n2cnc([N+](=O)[O-])c2)cc(-n2cnc([N+](=O)[O-])c2)n1,119% (inactive)
16,COc1ccc(-n2cnc3cc(C(=O)N4CCCCC4)ccc32)cc1,101% (inactive)
17,COP(=O)(OC)C(c1ccccc1)(c1ccccc1)c1ccccc1,108% (inactive)
18,COc1cc(-c2nc3nc4sc(C)c(C)c4c(=O)n3[nH]2)cc(OC)c1OC,92.9% (inactive)
19,O=C(NC1CCCCC1)c1ccc(Nc2ncnc3c2cnn3-c2ccccc2)cc1,42.2% (inactive)
20,O=C1/C(=C/c2ccccc2O)C(=S)SN1Cc1ccco1,106% (inactive)

# Reference: PubChem BioAssay (NCI)
